Shown are actives, neighbours in structure and some others; about 2.4% of the full set was active somewhere.
CHRM1 antagonist = human CHRM1 antagonism. CHO-K1 hM1, Fluo-8 calcium fluorescence, ACh EC80 antagonist. hit rate 1.3% among 360,000. P11229. inhibition, % at 3 µM;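 active means percent inhibition above its own plate's cutoff, namely the mean of that plate's compound wells plus 3 SD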;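 further: peak over basal fluorescence ratio during 140 s after agonist addition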
Target sequence (P11229 whole entry, looked up): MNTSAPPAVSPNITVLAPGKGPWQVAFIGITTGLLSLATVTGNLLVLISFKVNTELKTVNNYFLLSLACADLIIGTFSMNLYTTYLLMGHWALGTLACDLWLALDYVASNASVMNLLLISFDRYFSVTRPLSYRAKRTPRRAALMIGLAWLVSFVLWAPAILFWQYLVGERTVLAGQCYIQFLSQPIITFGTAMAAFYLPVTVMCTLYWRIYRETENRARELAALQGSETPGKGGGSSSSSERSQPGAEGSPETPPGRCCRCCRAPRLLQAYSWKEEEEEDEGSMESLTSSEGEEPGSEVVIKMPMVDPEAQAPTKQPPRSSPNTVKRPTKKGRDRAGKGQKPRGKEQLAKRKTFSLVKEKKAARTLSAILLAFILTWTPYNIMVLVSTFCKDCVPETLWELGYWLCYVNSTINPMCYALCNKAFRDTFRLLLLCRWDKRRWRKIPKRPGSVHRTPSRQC
CHO-K1 Ca antag = nonselective inhibitor or artifact in parental CHO-K1 cells. ATP-induced calcium, Fluo-8 fluorescence. inhibition, % at 3 µM. hit rate 0.6% among 360,000. AID 602250;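 active means inhibition above a per-plate cutoff, the plate's mean sample inhibition plus 3 SD, cut at about 24% in these data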
M1 PAM parental = nonselective activator or artifact in parental CHO-K1 calcium assay; hit rate 0.02% among 360,000; activation, % at 3 µM; ATP EC20, Fluo-8 calcium fluorescence; 0% at ATP EC20, 100% at ATP max;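 active means activation above the run cutoff, the mean activation of all test compounds plus 3 SD, cut at about 40% in these data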;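 further: peak over basal fluorescence ratio in a 140 s read after ATP addition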
CHO-K1 Ca ag = counter-screen for M1 agonists: effect in parental CHO-K1 cells | activation, % at 3 µM | Fluo-8 calcium fluorescence; scaled to maximal ATP response, vehicle zero | AID 602248 | hit rate 0.48% among 360,000; in the data active means activation above about 15%;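 further: untransfected CHO-K1 host cells lacking M1 receptor as counterscreen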
CHRM1 PAM = positive allosteric modulators of human M1 muscarinic receptor; CHO-K1 hM1, Fluo-8 calcium fluorescence, ACh EC20; 0% = ACh EC20, 100% = maximal ACh; activation, % at 3 µM; AID 588819; hit rate 0.088% among 360,000; P11229; in the data active means activation above about 19%, passing the limit was not always enough
CHRM1 agonist = human M1 muscarinic receptor agonism. P11229. CHO-K1 hM1, Fluo-8 calcium fluorescence, agonist mode; 0% DMSO, 100% acetylcholine EC100. activation, % at 3 µM. hit rate 0.33% among 360,000;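 active means activation above the run's mean compound activation plus 3 SD, cut at about 16% in these data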;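 further: peak over basal fluorescence ratio within a 140 s kinetic read after compound addition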
Each line names hits and unclear results; the compound was inactive in the other large screens.

Cc1ccc(S(=O)(=O)N2CCN(C(=O)COC(=O)COc3ccccc3C(C)C)CC2)c(C)c1	none
C[C@]12c3[nH]c4cc(-c5ccco5)ccc4c3CCN1C(=O)[C@@H](CC(=O)NCc1ccco1)C[C@@H]2C(=O)N1CCCCC1	none
CN(C)c1ccc(/C=C/C(=O)c2ccc(O)cc2)cc1	CHO-K1 Ca antag 25, CHO-K1 Ca ag 53, CHRM1 agonist 53
COc1ccc(C(C(=O)OC(C)CN(C)C)c2ccccc2)cc1 (centres undefined)	CHRM1 antagonist 32
CCN(CC)c1ccc(S(=O)(=O)N2CCOCC2)cc1NC(=O)COC(=O)/C=C/c1ccccc1	CHRM1 antagonist 32
Cc1ccc(NC(=O)C2CCN(S(=O)(=O)c3cccc4nonc34)CC2)cc1	none
O=C(C[n+]1cccc(Br)c1)c1ccccc1	none
COc1ccc(C(=O)C2CCCN(C3Cc4ccccc4C3)C2)cc1OC (centres undefined)	CHRM1 antagonist 90
O=C(c1ccc2c(c1)OCO2)C1CCCN(Cc2cc(F)ccc2-n2cccn2)C1 (centres undefined)	none
O=C(Nc1cccc(NC(=O)c2ccccc2Cl)c1)c1ccc(F)cc1	CHO-K1 Ca antag 24.8
CCN(CC1CCCN(CCc2cccc(F)c2)C1)C(=O)c1ccoc1C (centres undefined)	none
O=C(CNC(=O)c1ccccc1)NCCc1ccc(O)c(O)c1	CHRM1 PAM 31
COc1ccc(CCNC(=O)CCCn2c(=S)[nH]c3ccsc3c2=O)cc1OC	none
COC(=O)c1sc2nc(CSc3nc4ccc(C)cc4[nH]3)[nH]c(=O)c2c1C	none
Cc1c2cnn(-c3ccccc3)c(=O)c2c(C)n1CCCC(=O)N1CCN(C2CCCCC2)CC1	CHRM1 agonist 38
Cc1cc(C)n(-c2ccccc2C#N)n1	CHO-K1 Ca antag 25
CC(=O)c1ccccc1NC(=O)COC(=O)Cc1cccc(C(F)(F)F)c1	none
Cc1nc(S(=O)(=O)N2CCN(C3c4ccccc4-c4ccccc43)CC2)cn1C	none
C[C@H]1CN([C@@H](C)CO)C(=O)c2cc(Br)cnc2O[C@@H]1CN(C)C(=O)Nc1ccc(C(F)(F)F)cc1	none
COc1ccc(-c2cc(C(F)(F)F)n3nc(C(=O)Nc4c(C)n(C)n(-c5ccccc5)c4=O)c(Cl)c3n2)cc1	CHO-K1 Ca antag 26
COc1ccc2c(COC(=O)c3cccc(S(=O)(=O)NCC(C)C)c3)cc(=O)oc2c1	CHRM1 antagonist 38, CHO-K1 Ca ag 17
CCC(C)NC(=S)NNC(=O)c1ccncc1 (centres undefined)	CHO-K1 Ca antag 27
O=C(c1cc(-c2ccncc2)nc2ccc(Cl)cc12)N1CCN(Cc2ccc3c(c2)OCO3)CC1	none
O=C(COC(=O)/C=C/c1ccccc1)Nc1ccc2c(c1)OCCO2	CHRM1 PAM 27
[NH-]c1ncnc2c1N=C[N+]2=CC=CCO	none
CC(=O)Nc1ccc(NC(=O)COc2cccc3c2OC(C)(C)C3)cc1	none
O=C(Nc1ccnn1C1CCN(C2CCC2)CC1)c1ccccc1Cl	CHO-K1 Ca antag 46
CCN1CCN(c2ccc(NC(=O)c3cccc(F)c3)cc2Cl)CC1	CHRM1 antagonist 53.8
NC(=O)c1cc[n+](CC(=O)c2ccc(NC(=O)c3ccccc3)cc2)cc1	none
CCCN(CC1CC1)C(=O)COC(=O)c1ccc(CNS(=O)(=O)c2ccc(F)c(Cl)c2)cc1	none
Cc1ccc(C(=O)NCC(=O)Nc2ccc(Cl)cc2)s1	none
CCc1ccc(CN(C)CC(=O)Nc2ccc(S(=O)(=O)N3CCOCC3)cc2)cc1	none
CCc1nnc(NC(=O)CCC(=O)N2CCN(C3CCCCC3)CC2)s1	CHRM1 agonist 19
COc1ccccc1NC(=O)C(Sc1ccccc1)c1ccccc1 (centres undefined)	none
CC1(C(=O)Nc2cccc(NS(C)(=O)=O)c2)Cc2c(-c3cccc(C(N)=O)c3)ccnc2O1 (centres undefined)	none
O=C(C[n+]1cccc(Br)c1)c1ccc(-c2ccccc2)cc1	CHRM1 antagonist 38
Brc1ccc(-c2nn3c(-c4ccco4)nnc3s2)o1	CHO-K1 Ca antag 24.6
